Screens: PubChem BioAssay, National Center for Advancing Translational Sciences (NCATS)
HCMV antiviral: blocks human cytomegalovirus replication; HFF cells, HCMV-luciferase reporter, 72 h; stronger effect = lower value; activity change, negative = inhibition, % at 57.5 µM; 410,000 tested, 4.5% active; in the data active = activity change below about -60%; inconclusive = no clear call, values can overlap the other calls; inactive = above about -39%
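Two-dose cell screen: HFF monolayers treated with compounds and infected with luciferase-expressing HCMV at 1 PFU/cell, 72 h at 37C, then lysed for luciferase measurement.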
Pf growth 48h: P. falciparum growth inhibition at 48 hours (one generation); P. falciparum luciferase growth in erythrocytes, 48 h; Potency, µM (highest dose often 28.7 µM), for the others: top-dose activity change, negative = inhibition, most hits filed as inhibitors; 310,000 tested, 5.9% active; note: potency is the fitted concentration of half-maximal effect
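Erythrocytes infected with P. falciparum carrying an integrated firefly luciferase reporter (2% hematocrit, 0.1% parasitemia final) were exposed to compounds in RPMI 1640 with 0.5% Albumax at 37 C, 5% CO2. Growth inhibition was scored as reduced luminescence.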
Giardia FBPA inh: inhibitors of Giardia lamblia fructose-1,6-bisphosphate aldolase. 290,000 tested, 0.71% active. A8B2U2. purified Giardia FBPA. Potency, µM (top dose mostly 59.6 µM), without a hit: top-dose activity, negative = inhibition, hits mostly inhibitors; note: potency is the fitted concentration of half-maximal effect; nearly all actives have a fitted effect of over 55% in size
Target sequence (A8B2U2 whole entry, looked up): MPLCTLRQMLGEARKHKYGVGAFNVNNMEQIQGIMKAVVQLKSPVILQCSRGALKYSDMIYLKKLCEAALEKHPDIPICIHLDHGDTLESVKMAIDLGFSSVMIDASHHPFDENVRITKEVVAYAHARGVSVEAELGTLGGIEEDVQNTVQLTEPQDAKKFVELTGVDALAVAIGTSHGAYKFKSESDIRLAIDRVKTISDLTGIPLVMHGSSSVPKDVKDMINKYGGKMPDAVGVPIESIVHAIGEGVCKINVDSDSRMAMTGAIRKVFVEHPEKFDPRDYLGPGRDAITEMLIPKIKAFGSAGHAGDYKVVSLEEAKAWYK
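40 nM FBPA preincubated 10 min at RT with compound (up to 57.5 uM final), then substrate plus GAPDH/TPI/NAD/arsenate coupling and diaphorase/resazurin added. Fluorescence read after 20 min at RT, 525/598 nm.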
Pf growth 96h: inhibits malaria parasite growth, 96 h; P. falciparum luciferase reporter growth, 96 h; Potency, µM (doses to about 28.7 µM), inactives show top-dose activity change, negative = inhibition, actives largely listed as inhibitors; 320,000 tested, 6.9% active; note: potency is the fitted concentration of half-maximal effect
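Cell-based qHTS: luciferase-tagged P. falciparum in erythrocytes (2% hematocrit, 0.05% parasitemia final) incubated with compounds for 96 hours, 37 C, 5% CO2; luciferase detection reagent then added and luminescence measured.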
Sm TGR inh: blocks Schistosoma mansoni thioredoxin glutathione reductase. 360,000 tested, 3% active. Potency, µM (titrated, usually from 114 µM), for the others: at the top dose activity change, negative = inhibition, usual class: inhibitors. purified TGR, DTNB reduction, TNB absorbance 405 nm; note: potency is the fitted concentration of half-maximal effect; nearly all actives have a fitted effect of over 60% in size
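Kinetic colorimetric format: TGR-catalysed, NADPH-driven DTNB reduction monitored via TNB absorbance. Enzyme dispensed at 20 nM; compound exposure 15 min at room temperature before reaction start.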
Numbers without * were called inactive; [ ] = remark or other dose. Compounds with a hit are over-represented: about 14% of the library has one in this group of screens. Unless noted, calls come from the whole dose curve; as a rule, active = well fitted curve in the direction sought with a large enough effect; inconclusive = small, poorly fitted or top-dose-only effect, or another doubt; inactive = no such curve, though single readings can be large; an effect the other way counts as inactive or inconclusive. % is set by controls: 0 for no effect and ±100 for the full control effect.

Screening Cc1ccc(/C=C/C(=O)Nc2ncc(C)s2)o1 returned HCMV antiviral 40, Pf growth 48h 95%, Giardia FBPA inh inconclusive, Pf growth 96h 141% and Sm TGR inh 25µM*.
For CC(C)C(=O)Nc1ccc(S(=O)(=O)Nc2ccccn2)cc1 the results were HCMV antiviral 1, Pf growth 48h 21%, Giardia FBPA inh 0%, Pf growth 96h 67% and Sm TGR inh 3%.
Cc1cccc(Nc2cc(C)c3c(O)cccc3n2)c1C was read as HCMV antiviral -65*, Pf growth 48h 0.74µM*, Giardia FBPA inh -15%, Pf growth 96h 1% and Sm TGR inh -14%.
For Cc1cc(C)c(-c2cc([C@H](C)O/N=C\[C@@H](C)[C@H](OCc3ccccc3)C(C)C)on2)c(C)c1 the results were Giardia FBPA inh 1%[12.9 µM].
CCN(Cc1nc2ccccc2c(=O)[nH]1)C(=O)c1ccc(C)c(NC(=O)c2ccco2)c1 was read as HCMV antiviral -4, Pf growth 48h -29%, Pf growth 96h 13µM* and Sm TGR inh 1%.
CCOC(=O)C1(CCOc2ccccc2)CCN(Cc2cnc(SC)nc2)CC1 was read as HCMV antiviral -3, Pf growth 48h 10%, Giardia FBPA inh -15%, Pf growth 96h -16% and Sm TGR inh 2%.
`CCC(C(=O)Nc1ccc(F)cc1F)n1nc(-c2ccccc2)c2c(c1=O)CCCC2` (stereo not drawn) gave HCMV antiviral inconclusive and Sm TGR inh -6%.
For Cc1ccc(C(=O)NCC(c2ccco2)N2CCOCC2)cc1 (stereo not drawn) the results were HCMV antiviral -20, Pf growth 48h inconclusive, Pf growth 96h 6.6µM* and Sm TGR inh 3%.
`CCCCN1CC(COCc2ccccc2)Oc2cccc(Oc3ccc(SC)c(C)c3)c2S1(=O)=O` (stereo not drawn) gave HCMV antiviral -80*.
CCCCCCC#Cc1cc(OC)c(OC)cc1C(N1CC(C)c2ccccc21)N1CC(C)c2ccccc21 (stereo not drawn) was read as Giardia FBPA inh -8%[12.9 µM].
For COc1ccc2[nH]c3c(c2c1)CCN1C(=O)N([C@@H](C)C(=O)NCCc2ccc(OC)c(OC)c2)C(=O)[C@]31C the results were HCMV antiviral 12, Pf growth 48h inconclusive, Giardia FBPA inh 6%, Pf growth 96h 10µM* and Sm TGR inh -6%.
`COc1ccc2c(c1)O[C@@H](c1cccc(C(F)(F)F)c1)[C@H](OC(=O)NS(=O)(=O)c1ccc(F)cc1)C2=O` gave Giardia FBPA inh -1%.
Screening CCCN1CCC(=O)N([C@H](CN=[N+]=[N-])CC(C)C)CC1 returned HCMV antiviral 44, Pf growth 48h inconclusive, Giardia FBPA inh -6%, Pf growth 96h 4.7µM* and Sm TGR inh -19%.
For CCOc1ccc(/C=N/NC(=O)c2ccccc2O)cc1CN1CC2CC(C1)c1cccc(=O)n1C2 (stereo not drawn) the results were HCMV antiviral 3, Pf growth 48h inconclusive, Pf growth 96h 13µM* and Sm TGR inh -25%.
O=C1N(c2ccccc2C(F)(F)F)O[C@@]1(c1ccccc1)C1CCCC1 was read as HCMV antiviral 29, Pf growth 48h 0.74µM*, Pf growth 96h 0.83µM* and Sm TGR inh 0%.
COc1ccc(OCC(=O)Nc2cc(OC)ccc2N2CCCCC2)cc1 was read as HCMV antiviral 17, Pf growth 48h 12µM*, Giardia FBPA inh 12%, Pf growth 96h 42% and Sm TGR inh 11%.
`Cc1ccc(-c2nnc(Nc3cccc(Cl)c3)c3ccccc23)cc1S(=O)(=O)NCC1CCCO1` (stereo not drawn) gave HCMV antiviral -65* and Sm TGR inh -35%.
For CC(=O)Nc1ccc(SCC(=O)c2cc(C)n(-c3ccccc3)c2C)cc1 the results were HCMV antiviral -60*, Pf growth 48h 118%, Giardia FBPA inh 1%, Pf growth 96h 81% and Sm TGR inh -5%.
Cc1cc([N+](=O)[O-])ccc1NC(=O)COc1nsnc1N1CCOCC1 was read as HCMV antiviral 104, Pf growth 48h 1.9µM*, Giardia FBPA inh -4%, Pf growth 96h -26% and Sm TGR inh -2%.
Screening O/N=C/c1ccc2ccccc2c1 returned HCMV antiviral 11, Pf growth 48h 30%, Giardia FBPA inh 13%, Pf growth 96h 44% and Sm TGR inh 16%.
For Cc1ccc(S(=O)(=O)Nc2ccc3nc(C)sc3c2)cc1 the results were Pf growth 48h inconclusive, Giardia FBPA inh 2%, Pf growth 96h 47% and Sm TGR inh 7%.
For CC(=O)c1cccc(NC(=O)CSc2nnc(C(C)N(C)C)n2Cc2ccccc2)c1 (stereo not drawn) the results were HCMV antiviral 5, Pf growth 48h inconclusive, Giardia FBPA inh -1%, Pf growth 96h inconclusive and Sm TGR inh 25µM*.
`Cc1c2c(n3c(nc4ccccc43)c1C#N)N(CCCN(C)C)CC2` gave HCMV antiviral -33, Pf growth 48h -16%, Giardia FBPA inh 1%, Pf growth 96h 1% and Sm TGR inh -9%.
Screening O=C(O)C1c2ccccc2Cc2ccccc21 returned HCMV antiviral 22.
CCOC(=O)N1CCN(C(=O)/C(=C/c2ccc(F)cc2)NC(=O)c2ccccc2)CC1 was read as HCMV antiviral 33, Pf growth 48h -24%, Giardia FBPA inh 13%, Pf growth 96h 3.3µM* and Sm TGR inh -12%.
For Cc1noc(C)c1C(=O)NCc1ccccc1F the results were HCMV antiviral -69*, Pf growth 48h -7%, Giardia FBPA inh 7%, Pf growth 96h 50% and Sm TGR inh 10%.
Screening Oc1c(CN2CCOCC2)cc(-c2ccccc2)cc1CN1CCOCC1 returned HCMV antiviral 11, Pf growth 48h inconclusive, Giardia FBPA inh 3%, Pf growth 96h inconclusive and Sm TGR inh 6%.
Screening N#Cc1cnc(SCC(=O)c2ccccc2)nc1N returned HCMV antiviral inconclusive, Pf growth 48h 10µM*, Giardia FBPA inh -4% and Sm TGR inh -8%.
For Cc1ccc(S(=O)(=O)NCC23C=CC(O2)C2C(=O)N(c4ccccc4)C(=O)C23)cc1 (stereo not drawn) the results were HCMV antiviral 23, Pf growth 48h -11%, Giardia FBPA inh 0% and Sm TGR inh 3.2µM*.
For CCc1csc(CCNC(=O)C2CCC(=O)N(CCc3cccc(F)c3)C2)n1 (stereo not drawn) the results were HCMV antiviral 38, Pf growth 48h 4%, Pf growth 96h 1% and Sm TGR inh 4%.
For Cc1ccc(N=Nc2c(O)n(CN3CCOCC3)c3ccccc23)cc1 the results were Pf growth 48h -1%, Giardia FBPA inh -1%, Pf growth 96h inactive and Sm TGR inh -29%.
Cc1ccc(S(=O)(=O)N2[C@@H](c3ccc(Cl)cc3)C(C(=O)OC(C)(C)C)=CC[C@H]2c2ccc(Cl)c(Cl)c2)cc1 was read as HCMV antiviral -37.
